This is an account of results in PubChem BioAssay AID2380 (Sanford-Burnham Center for Chemical Genomics, 2010).

About 960 (0.29%) of roughly 330,000 compounds were called active.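 The calls were made as follows: active = compounds whose signal lies at least 3.5 SD above the mean of all wells on their plate; inactive = the rest.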 The entries come from a sample that favours actives as a whole.

The assay in a line: small molecules increasing insulinoma cell replication – ATP luminescence, uHTS, primary screen (AID 2380).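 Also: 0% = DMSO-treated cells in low-serum medium and 100% = 10% serum control.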 The following applies: MIN6 cells proliferation, ATPlite luminescence, 48 h; at 10 µM; hits give high values; 100% = growth in 10% serum; cells starved in 0.2% serum.
Regarding `CCOC(=O)N1CCN(C(=O)c2ccc3nc4cc(Cl)ccc4c(=O)n3c2)CC1`, the proliferation was -2.76% (inactive).

As to `O=S(=O)(NCc1ccc(Cl)cc1Cl)c1cccs1`, the proliferation is -2.31% (inactive).

In the case of `CC(NC(=O)C1CCCN(S(=O)(=O)c2ccc(-n3cnnn3)cc2)C1)c1ccc(F)cc1` (centres undefined), the proliferation was -0.52% (inactive).

Take `C[n+]1cc(-c2ccccc2)oc1-c1ccccc1`: the proliferation was -1.56% (inactive).

In the case of `C=CCn1nc(-c2ccccc2)c2c(C)onc2c1=O`, the proliferation is 2.27% (inactive).

With `COc1cc(N=Cc2c(O)c3ccccc3oc2=O)c(OC)cc1Cl`, the proliferation was 0.34% (inactive).

As for `Cc1ccccc1NC(=S)NNC(=O)c1cccc(Br)c1`, the proliferation was 13.8% (active).

`COc1ccccc1OCc1ccc(C(=O)NC(C)c2ccccc2)o1` (centres undefined): the proliferation was 0.18% (inactive).

Turning to `CCn1c(=O)n(CC)c2cc(N3CCCC3)c(NC(=O)c3ccccc3Br)cc21`, the proliferation was 13.7% (active).

On to `O=C1NC(c2ccc(-c3ccccc3[N+](=O)[O-])o2)C(C(=O)c2ccc(Cl)cc2)C(O)(C(F)(F)F)N1` (centres undefined), for which the proliferation was -2.76% (inactive).

For `Cc1cccc(NS(=O)(=O)c2cccc(C(=O)NNC(=O)c3ccccc3O)c2)c1`, the proliferation was 1.68% (inactive).

In the case of `COC(=O)c1ccc(CN2CCN(CCCc3ccccc3)C(CCO)C2)cc1` (centres undefined), the proliferation is -3.99% (inactive).

Regarding `COc1cc2cc(CN(CCN3CCCC3)C(=O)Nc3ccccc3Cl)c(=O)[nH]c2cc1OC`, the proliferation is -1.42% (inactive).

Regarding `O=C(CSc1nc2ccccc2[nH]1)N/N=C/C=C\c1ccccc1[N+](=O)[O-]`, the proliferation is 6.1% (active).

As for `O=C(NCCCN1CCCCC1)C1CCCN(c2ncnc3c2nc2n3CCCCC2)C1` (centres undefined), the proliferation is -1.13% (inactive).

As to `CCCn1c(C)cc(/C=C(\C#N)C(=O)OCC(=O)Nc2cc(OC)c(OC)c(OC)c2)c1C`, the proliferation was -0.86% (inactive).

As to `CCCN1C(=O)C(Cc2nc3ccccc3c(=O)n2-c2ccccc2)c2cc(C)ccc21` (centres undefined), the proliferation was -2.19% (inactive).

As to `O=C(NCc1ccc2c(c1)OCO2)c1cc2c(s1)CS(=O)(=O)C2`, the proliferation is -0.86% (inactive).

With `Cc1ccc(NC(=O)c2ccc(S(=O)(=O)NCC3CCCO3)cc2)cc1C` (centres undefined), the proliferation is -3.24% (inactive).

With `C[C@@H](Nc1nc(-c2ccccc2)nc2c1oc1ccccc12)C(=O)O`, the proliferation was -1.21% (inactive).

Turning to `Cc1c(C(=O)NCCN(C)C)oc2ccc(S(=O)(=O)N3CCCC3)cc12`, the proliferation is 0% (inactive).

`CN(C(=O)CSc1nnc(-c2n[nH]c3ccccc23)o1)c1ccccc1`: the proliferation is 0.29% (inactive).

With `COc1ccc(Cl)cc1S(=O)(=O)Nc1cccc(C(=O)O)c1`, the proliferation is -0.59% (inactive).

With `CCOC(=O)c1c(NC(=O)CCl)sc(C(=O)N(CC)CC)c1C`, the proliferation was -3.42% (inactive).

For `O=C(OCCN1CCOCC1)C1(c2ccccc2)CCCCC1`, the proliferation was 5.6% (inactive).

In the case of `O=C(Nc1ccccc1N1CCCC1)c1ccc2ccccc2c1`, the proliferation is -2.88% (inactive).

Regarding `Cc1ccc(NC(=O)c2cccs2)cc1S(=O)(=O)N(C)C`, the proliferation is 0.43% (inactive).

Regarding `CC1CCN(C(=O)/C(=C\c2ccccc2)NC(=O)c2ccccc2)CC1`, the proliferation is 2.17% (inactive).

Regarding `Cc1ccc(S(=O)(=O)NCCC(=O)OCC(=O)N(C)c2ccccc2)cc1`, the proliferation is 1.89% (inactive).

In the case of `CSc1cccc(NC(=O)CN2C(=O)COc3ccc(S(=O)(=O)N4CCOCC4)cc32)c1`, the proliferation was -3.64% (inactive).

With `O=S(=O)(Cc1nnnn1-c1ccccc1)c1ccccc1`, the proliferation is -0.06% (inactive).

`CCC1(C)Cc2c(sc3nnn(CC(=O)Nc4ccc(Cl)cc4)c(=O)c23)CO1` (centres undefined): the proliferation was -4.3% (inactive).

As for `CC1=NN(C(=O)CCCc2ccccc2)C(O)(C(F)(F)F)C1` (centres undefined), the proliferation is -1.71% (inactive).

With `Cc1ccc(NC(=O)COC(=O)CNC(=O)c2ccc(Cl)cc2Cl)cc1S(=O)(=O)N1CCOCC1`, the proliferation was -0.42% (inactive).

Take `Cn1nc(-c2ccccc2)c2cc([N+](=O)[O-])ccc21`: the proliferation was 8.71% (active).

On to `CN=C1SC(C(=O)O)CC(=O)N1C` (centres undefined), for which the proliferation is -0.72% (inactive).

Consider `CCC1(CC)NC(=O)N(CC(=O)OCC(=O)Nc2ccc(C(F)(F)F)cc2)C1=O`, for which the proliferation was -0.99% (inactive).

Turning to `FC(F)(F)c1cccc(NC(=S)Nc2cccc(Cl)c2)c1`, the proliferation was -6.83% (inactive).

In the case of `CC(C)(C)N(CC#CCC(O)(c1ccccc1)C1CCCC1)CCO` (centres undefined), the proliferation is 2.2% (inactive).

With `CC1(C)C2CC=C(/C=N/NC(=O)C3CC3)C1C2` (centres undefined), the proliferation was 7.56% (active).

`COc1ccc2cc(-c3[nH]ncc3CNCCn3nc(C)cc3C)ccc2c1`: the proliferation is -1.3% (inactive).

Take `Cc1ccc(C(=O)Nc2ccc(NC(=O)c3cccs3)cc2)c(C)c1`: the proliferation was 0% (active).

As for `O=C(O)c1cc(S(=O)(=O)N(Cc2ccccc2)c2cccc(C(F)(F)F)c2)ccc1Cl`, the proliferation was -1% (inactive).

For `CCC(NC(=O)c1ccccc1NC(=O)c1ccccc1)C(=O)NNC(=O)CSc1nc2ccccc2o1` (centres undefined), the proliferation was -0.4% (inactive).

In the case of `Cc1nn(CC(=O)Nc2ccc(N(C)C)cc2)c(C)c1[N+](=O)[O-]`, the proliferation was 3.2% (inactive).

Regarding `CC(=O)Nc1ccc(/C(C)=N/NC(=O)CN(c2ccccc2Br)S(C)(=O)=O)cc1`, the proliferation is 0% (inactive).

As to `NC(=O)c1nsc(C(=O)N(CCCN2CCOCC2)C(C(=O)NC2CCCCC2)c2ccc(Cl)cc2)c1N` (centres undefined), the proliferation is 0% (inactive).

As for `CC(C)(C)C(=O)c1cnc(Nc2ccccc2)s1`, the proliferation was -3.47% (inactive).

Regarding `O=C(NN=Cc1ccc(N2CCOCC2)cc1)c1cc2ccccc2cc1O`, the proliferation was -1.83% (inactive).

On to `CCC(C)NC(=O)/C=C/c1ccc(S(=O)(=O)NCc2ccco2)cc1` (centres undefined), for which the proliferation is -2.61% (inactive).

For the compound `COc1ccc(CN(C(=O)CSc2nnc(-c3ccc(OC)c(OC)c3)o2)c2ccc(F)cc2)cc1`, the proliferation was -1.49% (inactive).

As for `CO/N=C/CC(=O)c1ccc(OC)cc1`, the proliferation was -1.22% (inactive).

Consider `O=[N+]([O-])c1ccc2c(c1)C(N1CCOCC1)/C(=C/C1(O)CCCCC1)O2` (centres undefined), for which the proliferation is -1.4% (inactive).

`O=C(NC(=S)Nc1cccc2c(O)cccc12)c1cccc(Br)c1`: the proliferation was -7.11% (inactive).

Take `O=C(CC1CCCCC1)NCc1ccc(F)cc1`: the proliferation was -3.62% (inactive).

For `Cc1ccc(S(=O)(=O)N2CCN(C(=O)c3ccccc3-c3nc4ccccc4s3)CC2)c(C)c1`, the proliferation was -1.73% (inactive).

Regarding `COc1cccc(CNC(=O)C2CCCN(c3ncnc4c3nc3n4CCCCC3)C2)c1` (centres undefined), the proliferation was 7.08% (active).

Take `Cc1cc(NC(=O)c2ccco2)c(=O)n(Cc2c(F)cccc2Cl)c1`: the proliferation is 6.29% (active).

In the case of `CC(N)C12CC3CC(CC(O)(C3)C1)C2` (centres undefined), the proliferation is -0.37% (inactive).

Consider `Cc1cc(NC(=O)COn2nnc3ccccc32)no1`, for which the proliferation was -1.01% (inactive).

With `CC(=O)c1cccc(NC(=O)COc2ccc(S(=O)(=O)N3CCOCC3)cc2)c1`, the proliferation was 10.6% (active).

Take `Cc1ccc(S(=O)(=O)N2CCCCC2)cc1C(=O)N1CCN(CCO)CC1`: the proliferation is 12.6% (active).

Regarding `Cc1cc(Cl)ccc1NNC(=O)c1snnc1C`, the proliferation is -4.18% (inactive).

Take `COc1cccc(CNC(=O)CCC2CCCN(C(=O)c3ccoc3C)C2)c1` (centres undefined): the proliferation is 12.3% (active).

Take `CCCCOC(=O)Nc1sc2nc(C)cc(C)c2c1-n1cccc1`: the proliferation is 0.21% (inactive).

Take `CC1(C)SC2c3ccccc3C(=O)N2[C@@H]1C(=O)NCc1ccco1` (some centres undefined): the proliferation is 0.14% (inactive).

Regarding `O=C(Nn1c(-c2ccc(Cl)cc2)nc2ccccc2c1=O)c1cccnc1Cl`, the proliferation was -0.79% (inactive).

For the compound `Cc1csc(NC(=S)Nc2cccc(Cl)c2)n1`, the proliferation is -2.77% (inactive).

Consider `CSc1nsc(NC(=O)Nc2ccccc2)n1`, for which the proliferation was -5.02% (inactive).

Regarding `Cc1ccc(-n2c(SCC(=O)N/N=C/C=C/c3ccccc3[N+](=O)[O-])nc3ccccc3c2=O)cc1`, the proliferation was -2.84% (inactive).

As for `COc1cccc(CNC(=O)CCC2CCCN(C(=O)c3cc(C)[nH]n3)C2)c1` (centres undefined), the proliferation is 0.78% (inactive).

For `Fc1ccc(CNCc2ccc(Br)cc2)cc1`, the proliferation was 5.1% (active).

Regarding `O=C(c1ccc2c(c1)C(=O)N(c1ccc(Cl)cc1)C2=O)N1CCN(c2ccccn2)CC1`, the proliferation was 2.75% (inactive).

As to `O=C(c1ccc2c(c1)N(Cc1ccc(F)cc1)C(=O)c1ccccc1S2(=O)=O)N1CCN(c2ccccn2)CC1`, the proliferation was -0.68% (inactive).

On to `COc1ccc(OCC(=O)OCCN(C)C)cc1`, for which the proliferation was 0.06% (inactive).

For the compound `N#Cc1cccc(CN2CCC(=O)N(CCO)CC2)c1`, the proliferation is -4.43% (inactive).

For the compound `O=C(c1ccc(F)cc1)c1cn(Cc2ccc(F)cc2)c2cc3c(cc2c1=O)OCCO3`, the proliferation was -0.71% (inactive).

In the case of `C=CCOC(=O)C1=C(C)OC(N)=C(C#N)C1c1ccc(F)cc1` (centres undefined), the proliferation is -0.46% (inactive).

`CCCCn1c(N)c(N(CC)C(=O)c2ccc(N(C)S(=O)(=O)c3ccc(C)cc3)cc2)c(=O)[nH]c1=O`: the proliferation was -0.39% (inactive).

For the compound `CC(C)CNC(=O)C1CCCN(S(=O)(=O)c2ccc(-n3cnnn3)cc2)C1` (centres undefined), the proliferation was 1.81% (inactive).

For the compound `COc1ccc(CCn2c(=N)c(C(=O)NCC3CCCO3)cc3c(=O)n4cccc(C)c4nc32)cc1OC` (centres undefined), the proliferation was -3.69% (inactive).

In the case of `COc1ccc(OC)c(NC(=O)CC(Cc2ccccc2OC)C(=O)O)c1` (centres undefined), the proliferation is -2.33% (inactive).

For the compound `Cc1ccc2c(c1)N(C(=O)CCC(=O)NCc1cccnc1)CCO2`, the proliferation is 1.08% (inactive).

On to `O=C(Cc1c(F)cccc1Cl)N1CCN(C(=O)c2ccco2)CC1`, for which the proliferation is -0.41% (inactive).

As to `O=S(=O)(NCCOc1cccc2cccnc12)c1ccc(F)cc1`, the proliferation was 5.56% (active).

For the compound `COc1cccc(NC(=O)C2CCCN(c3ncnc4c3nc3n4CCCCC3)C2)c1` (centres undefined), the proliferation is 5.62% (inactive).

For the compound `O=[N+]([O-])c1ccc2c(c1)C(O)n1nc(-c3ccccc3)nc1S2` (centres undefined), the proliferation was -0.32% (inactive).

With `COc1ccccc1N=C(C)C1=C(O)COC1=O`, the proliferation was -1.39% (inactive).

For the compound `NS(=O)(=O)c1ccc(-c2ccc(/C=C3\SC(=O)NC3=O)o2)cc1`, the proliferation was 2.43% (inactive).
